Test results published in article PMC10163288.
These entries were drawn from the full list. The true hit rate is not given.

B1: il2ra_site2_3nfp_normal_mot_HHH_b1_05627_af2_000000038_0001_43_56_H_._HHH_b1_05526_af2_0001_0000100005_0000001_0 (protein)
chain: SSSSDKAEEYVRAAMEAARYALEDGNPEVARRSLELARQLAESLGNEELREEVEELLQELSSSSS
B2: il2ra_site2_2erj_sap_21_mot_HHH_b1_00069_af2_000000103_0001_1_18_H_._HHH_b1_05528_af2_0001_0000500009_0000001_0_0001_af2pred_0001_af2pred (protein)
chain: SSSSDEIRRLYELAEELDKLLLEGDEEKVEELLEELEQLARETNTPSAEKVVRAIEKSLESSSSS
B3: il2ra_site1_2b5i_sap_8_mot_HHH_b2_04131_000000150_0001_1_16_H_._HHH_b2_06569_af2_0001_0000100002_0000001_0_0001_af2pred_dldesign_0_af2pred (protein)
chain: SSSSSSAEEFVNEAIEKAKELKAAGRPDEARRLLKLALKRARKANDADLVARVEALLAELSSSSS
B4: il2ra_site1_1z92_normal_mot_6c2800a769814540b5b47941e710ff28_0001_af2_000000005_0001_35_49_H_._6228ca5b8b091676f337a4c0a06dbe92_0001_0003_0000300038_0000001_0 (protein)
chain: DEFLIEQLLRKIEAGNEESAERIIERLLKNAGIPPEEVERIVEELLKLLKDGDPEEARKLLREAP
B5: il2ra_site2_2erj_sap_28_mot_3b06bd03f1c6bceadc68eab912867b79_0001_000000296_0001_36_50_H_._HHH_b2_07644_af2_0001_0000200004_0000001_0_0001 (protein)
chain: SSSSSDELKRAYELANALMHLVARNDREEFERISEEFEEIVEKLDSRTAREILESLERLISSSSS
B6: il2ra_site2_2erj_sap_26_mot_6c2800a769814540b5b47941e710ff28_0001_000000197_0001_35_49_H_._HHH_b2_05475_0001_0000200011_0000001_0_0001_af2pred_0001_af2pred (protein)
chain: DDEEYIEMWVELAAKRLGVPSVEVETRNGTLHVTVNGTDEAARRVLLAAELAAKAAGLPFETTEE
B7: il2ra_site1_3nfp_sap_15_mot_HHH_b1_05868_af2_000000129_0001_1_19_H_._HHH_b1_04163_af2_0001_0000300017_0000001_0_0001_af2pred_0001_af2pred (protein)
chain: SSSSSWREKAMEAILRAAELANDEELREELEKLLEKLREEGDPRALREAVKLLKEAAKRLSSSSS
B8: il2ra_site2_3nfp_sap_32_mot_HHH_b1_00050_000000292_0001_22_38_H_._HHH_b2_06764_0001_0000600039_0000001_0_0001 (protein)
chain: SSSSDESEEYFEAAFELVRLALEAGDPEAARRLLEMLELVAESQNDPELQRLVEELEEELSSSSS
B9: il2ra_site1_3nfp_sap_18_mot_ems_3hM_2054_af2_000000130_0001_3_20_H_._HHH_b2_07863_0001_0000600021_0000001_0_0001 (protein)
chain: SRILERFVKIARKRGNPEFARVVEILLEVLEQDPRLKRAIDKILFELVSGKLPPEEAEELAKELK
B10: il2ra_site2_3nfp_normal_mot_HHH_b2_05513_000000198_0001_20_37_H_._52c50354b804bec8c3157ba16786ada3_0001_0001_0001000025_0000001_0_af2pred_0001_1_af2pred_swapped (protein)
chain: DDLEERLRRSAELAGDPHDAVVFFIAFLEYELGDPEEAIELALEVAEELGDPELERIIRELRKLP
B11: il2ra_site2_3nfp_normal_mot_HHH_b1_00239_000000199_0001_23_39_H_._HHH_b2_02904_0001_0000200025_0000001_0 (protein)
chain: SSSSNEEILREAAELLLELLEERGDEEELRELEELLEELKRHGDPELQLELYAVLARIYSSSSSS
B12: il2ra_site1_2b5i_normal_mot_3116615af0ee64d731c1c85d8523bf51_0001_000000216_0001_15_32_H_._HHH_b1_07838_af2_0001_0000100001_0000001_0_af2pred_dldesign_0_af2pred (protein)
chain: SSSSSALEKEVEETLAKADELKAAGKRREALEALEKIHKKLSAADAEDLQEKVEKKAKELSSSSS
B13: il2ra_site1_3nfp_normal_mot_eb5a5eebac1e5153f932cc6c3f4b2787_0001_af2_000000065_0001_18_33_H_._HHH_b2_04044_0002_0000100009_0000001_0 (protein)
chain: SSSSSDEEIRERVEELLEEAKHIPDYREASRLVEEAYRLAAELGDPELSELIYRVMREIVSSSSS
B14: il2ra_site1_3nfp_sap_21_mot_HHH_b2_02066_af2_000000034_0001_1_16_H_._c2845cfc7c062bbeb7cd94dd36b2ebbf_0001_af2_0001_0000100001_0000001_0_0001_af2pred_0001_af2pr … (protein)
chain: SSSEEELQELFKLALELHKKLTNPEARQVVIHAMALVARATRTKDPELERRAREAIEEAEELDSS
B15: il2ra_site2_2erj_normal_mot_HHH_b2_06726_000000006_0001_1_16_H_._HHH_b1_04199_0001_0000300043_0000001_1_af2pred_0001_af2pred (protein)
chain: SSSSSSEYREEIEELIEEARRVDEEEAVALLAEAAFLAVRNKDEEIFREVAELSLELYRRSSSSS
B16: il2ra_site2_3nfp_sap_23_mot_347257a5708f0dc4a322ca97a98db719_0001_1_af2_000000210_0001_36_49_H_._796cb09f51c241c629a2416424e53d75_0001_0001_0000100001_0000001_0 … (protein)
chain: SSSSDKEEERVEELLEELKRLIEEGDEEKARRAFAEAAHLIFELNDSELFARLAELALELWSSSS
B17: il2ra_site1_3nfp_sap_17_mot_HHH_b1_01159_af2_000000107_0001_1_20_H_._HHH_b1_00510_0001_0000100012_0000001_0_0001 (protein)
chain: DEEEIRREIEELLEEDPQEAMQFAMKLAHEAMRNNDPELLRVVLEALLKVTGDPSVKKLLEVARR
B18: il2ra_site1_1z92_normal_mot_HHH_b1_03515_000000289_0001_1_19_H_._HHH_b2_04566_af2_0001_0000100001_0000001_0 (protein)
chain: SSSDEEQARRSLERLVEDAVKLAGLSEEQKEKLEELVEELIERGVDFLEAIKLIDELARELSSSS
B19: il2ra_site1_2b5i_sap_13_mot_HHH_b2_07160_000000135_0001_1_14_H_._HHH_b1_04051_0001_0000500030_0000001_1_0001_af2pred_dldesign_0_af2pred (protein)
chain: SSSSSLGRRRRELLERADKAFKAEDYELLKELLKEVKELVEKTKRKSDKAILKLIEEALEESSSS
B20: il2ra_site2_2erj_sap_21_mot_6ec3e94b46d95805cdcdc10c0c108f03_0001_af2_000000040_0001_36_50_H_._HHH_b2_04396_0001_0000200006_0000001_0_0001 (protein)
chain: SSSSSEWEEAARLSVLLLEAARKNDEELLEELRREAEELIKEIKNPAARRYLEFALRDVERSSSS
B21: il2ra_site1_1z92_sap_19_mot_HHH_b2_03511_af2_000000113_0001_41_54_H_._HHH_b2_01993_af2_0001_0000400041_0000001_0_0001 (protein)
chain: DEAEEVIERAIEAVERGDPEEVRRLLEKLIEHTGDPALRFLLEVLERKLEAGNYKAARAILEKSR
B22: il2ra_site2_3nfp_normal_mot_HHH_b2_04451_000000238_0001_21_37_H_._HHH_b1_08573_0001_0000400020_0000001_0 (protein)
chain: SSSDEEERIEELIELVEELIKEGDRTEALQVLLEASELAAKLGDEELARILLELFLLLQEKSSSS

Target: il2ra, P01589
Assay: yeast display titration

Chain of il2ra, P01589 (P01589 whole entry): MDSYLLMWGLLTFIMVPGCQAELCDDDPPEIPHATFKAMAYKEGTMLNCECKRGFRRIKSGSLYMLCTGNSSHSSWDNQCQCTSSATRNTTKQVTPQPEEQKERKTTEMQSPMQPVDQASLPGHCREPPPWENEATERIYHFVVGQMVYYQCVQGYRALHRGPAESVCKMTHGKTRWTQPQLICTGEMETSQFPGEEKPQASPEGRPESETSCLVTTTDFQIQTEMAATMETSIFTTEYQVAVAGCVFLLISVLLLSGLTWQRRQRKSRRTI

Apparent Kd, inactive:
B1 no binding seen, B2 no binding seen, B3 no binding seen, B4 no binding seen, B5 no binding seen, B6 no binding seen, B7 no binding seen, B8 no binding seen, B9 no binding seen, B10 no binding seen, B11 no binding seen, B12 no binding seen, B13 no binding seen, B14 no binding seen, B15 no binding seen, B16 no binding seen, B17 no binding seen, B18 no binding seen, B19 > 487 nM, B20 no binding seen, B21 no binding seen, B22 no binding seen
